1 compound from PubChem BioAssay AID493188 (National Center for Advancing Translational Sciences (NCATS), 2011) can be followed below.

This assay deals with Galactokinase (Homo sapiens) (UniProt P51570). Nature of the assay: Confirmation Assay for Inhibitors of Human Galactokinase (GALK): SAR round 2. The following applies: Recombinant GALK, Kinase-Glo ATP depletion luminescence; series mostly up to 57.5 µM. The source says:
NIH Molecular Libraries Probe Production Centers Network [MLPCN] NIH Chemical Genomics Center [NCGC] MLPCN Grant: R03 MH085689-01 Assay Submitter (PI): Kent Lai (University of Utah School of Medicine, 50 N Mario Capecchi Drive, Salt Lake City, UT 84132) NCGC Assay Overview Inherited deficiency of galactose-1-phosphate uridyltransferase (GALT) can result in a potentially lethal disorder called Classic Galactosemia (OMIM 230400). Several lines of evidence indicate that an elevated level of galactose-1-phosphate (gal-1-p), the product of galactokinase (GALK), is a major, if not sole, pathogenic mechanism in patients with classic galactosemia. Therefore, finding inhibitors of GALK is a potential novel therapy for this inherent metabolic disease and is the long term goal of this project. Active compounds observed in the qHTS GALK assay (AID: 1868) were cherry picked and re-screened for validation. […]
NCGC Assay Protocol Summary: Three uL/well of ATP-buffer solution (35 uM ATP, 20mM HEPES pH8.0, 5 mM MgCl2, 60 mM NaCl, 1 mM DTT, 0.01% BSA final concentration) was dispensed into 1536-well, assay plates (Greiner, solid white medium-binding plates) with Aurora Discovery BioRAPTR Flying Reagent Dispenser (FRD; Beckton-Dickenson). […] Luminescence was detected with the ViewLux plate reader (Perkin Elmer, Waltham, MA) after 2 min incubation using a 1 sec exposure time and 2x binning.
For orientation: In Kinase-Glo more light means more ATP remaining.

Inconclusive results are not listed. Calls of active or inactive are those of the source. Calls come from the whole dose curve; as a rule, active = well fitted inhibition curve with a large enough effect; inconclusive = small, poorly fitted or top-dose-only effect; inactive = flat fitted curve, though single readings scatter.

Chain of Galactokinase (Homo sapiens) (P51570 whole entry, looked up): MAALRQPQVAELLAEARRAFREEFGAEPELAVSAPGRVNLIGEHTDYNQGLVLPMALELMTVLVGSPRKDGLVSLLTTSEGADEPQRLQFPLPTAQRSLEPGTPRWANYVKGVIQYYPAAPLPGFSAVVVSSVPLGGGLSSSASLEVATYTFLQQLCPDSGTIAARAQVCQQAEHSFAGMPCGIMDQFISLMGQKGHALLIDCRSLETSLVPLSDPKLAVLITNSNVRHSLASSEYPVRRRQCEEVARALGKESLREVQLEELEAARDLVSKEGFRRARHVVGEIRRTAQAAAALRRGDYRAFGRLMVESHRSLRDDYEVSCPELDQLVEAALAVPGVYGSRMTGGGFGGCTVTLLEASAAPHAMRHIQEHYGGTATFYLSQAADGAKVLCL

With `CC(=O)OCOCC(=O)OCO[P+](=O)C(OCOC(C)=O)c1cc([N+](=O)[O-])ccc1Oc1ccc(Br)cc1` (stereo unspecified), the result was inactive.
